Measured values published in PubChem BioAssay AID1159580 (chemical genetic matrix, 2015).
About 2,000 (36%) of roughly 5,500 compounds were called active. Inconclusive results (about 18%) are left out. Cut-off read from the data, not from the text of the source: active = normalized growth mostly below about 0.91 (no sharp cut-off); inconclusive = no clear call, values can overlap the other calls; inactive = mostly above about 0.92. The list shows a part of the results.

Assay: chemical genetic growth profiling, strain panel (AID 1159580);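 note: tested at 20 µM; growth read once vehicle control cultures reached saturation at 30 °C; 1 = growth at the plate median or of vehicle wells; lower values mean less growth of the strain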
Settings: S. cerevisiae deletion strains, growth OD

Measured: normalized growth

CCC1OC(=O)[C@H](C)C(=O)[C@H](C)[C@@H](OC2O[C@H](C)C[C@H](N(C)C)[C@H]2O)[C@](C)(OC)C2(CCCn3cnc(-c4cccnc4)c3)C[C@@H](C)C(=O)[C@H](C)[C@H]3N(C2)C(=O)O[C@]13C (stereo partly drawn)
inactive: locus YAL013W, strain DEP1, hits give low values 1 | locus YAL021C, strain ccr4, hits give low values 0.973 | locus YAL026C, strain drs2, hits give low values 0.976 | locus YAL030W, strain snc1, hits give low values 0.981 | locus YBL061C, strain skt5, hits give low values 0.98 | locus YBR009C, strain hhf1, hits give low values 0.962 | locus YBR021W, strain FUR4, hits give low values 1 | locus YBR023C, strain chs3, hits give low values 0.998 | locus YBR171W, strain sec66, hits give low values 0.984 | locus YBR229C, strain ROT2, hits give low values 1 | locus YBR231C, strain swc5, hits give low values 0.984 | locus YBR279W, strain paf1, hits give low values 0.996 | locus YCL011C, strain gbp2, hits give low values 0.981 | locus YCL016C, strain dcc1, hits give low values 0.975 | locus YCL029C, strain bik1, hits give low values 1 | locus YCL069W, strain vba3, hits give low values 0.979 | locus YCR088W, strain abp1, hits give low values 0.979 | locus YDL005C, strain med2, hits give low values 0.989 | locus YDL035C, strain GPR1, hits give low values 1.01 | locus YDL040C, strain nat1, hits give low values 0.982 | locus YDL074C, strain BRE1, hits give low values 1.02 | locus YDL101C, strain DUN1, hits give low values 1.01 | locus YDL134C, strain PPH21, hits give low values 1.01 | locus YDL185W, strain tfp1, hits give low values 1.01 | locus YDL192W, strain arf1, hits give low values 1.01 | locus YDR001C, strain nth1, hits give low values 0.983 | locus YDR069C, strain doa4, hits give low values 0.996 | locus YDR101C, strain arx1, hits give low values 0.985 | locus YDR137W, strain rgp1, hits give low values 0.937 | locus YDR150W, strain NUM1, hits give low values 1.01 | locus YDR159W, strain sac3, hits give low values 0.96 | locus YDR162C, strain NBP2, hits give low values 1.02 | locus YDR195W, strain ref2 0.968 | locus YDR297W, strain sur2, hits give low values 0.982 | locus YDR318W, strain mcm21, hits give low values 1 | locus YDR334W, strain swr1, hits give low values 0.977 | locus YDR335W, strain msn5, hits give low values 0.976 | locus YDR388W, hits give low values 1.01 | locus YDR392W, strain spt3, hits give low values 0.936 | locus YDR502C, strain sam2, hits give low values 0.991 | locus YEL003W, strain gim4, hits give low values 0.958 | locus YEL037C, strain rad23, hits give low values 0.975 | locus YEL061C, strain CIN8 (second series), hits give low values 0.983 | locus YEL061C, strain CIN8, hits give low values 1 | locus YER015W, strain faa2, hits give low values 0.987 | locus YER016W, strain bim1, hits give low values 0.992 | locus YER110C, hits give low values 0.993 | locus YER111C, strain swi4, hits give low values 0.964 | locus YER155C, strain BEM2 (second series), hits give low values 1.02 | locus YER155C, strain BEM2, hits give low values 1.01 | locus YER167W, strain BCK2, hits give low values 1.01 | locus YFR010W, strain ubp6, hits give low values 0.995 | locus YGL078C, strain dbp3, hits give low values 1.01 | locus YGL086W, strain mad1, hits give low values 0.995 | locus YGL167C, strain pmr1, hits give low values 0.986 | locus YGL173C, strain kem1, hits give low values 0.975 | locus YGL227W, strain vid30, hits give low values 0.978 | locus YGL240W, strain doc1, hits give low values 0.994 | locus YGL248W, strain PDE1, hits give low values 1 | locus YGL253W, strain hxk2, hits give low values 0.965 | locus YGR078C, strain PAC10, hits give low values 1.03 | locus YGR135W, strain pre9, hits give low values 0.993 | locus YGR229C, strain SMI1, hits give low values 1.01 | locus YGR252W, strain gcn5, hits give low values 0.965 | locus YHR013C, strain ard1, hits give low values 0.96 | locus YHR027C, strain rpn1, hits give low values 0.99 | locus YHR030C, strain SLT2, hits give low values 0.999 | locus YHR079C, strain IRE1 (second series), hits give low values 0.991 | locus YHR094C, strain hxt1, hits give low values 1 | locus YHR129C, strain ARP1, hits give low values 1 | locus YHR142W, strain chs7, hits give low values 0.973 | locus YHR200W, strain rpn10, hits give low values 1 | locus YIL066C, strain RNR3, hits give low values 1.01 | locus YIL073C, strain SPO22, hits give low values 0.991 | locus YIL125W, strain kgd1, hits give low values 1 | locus YIR030C, strain dcg1, hits give low values 0.999 | locus YJL092W, strain hpr5, hits give low values 0.979 | locus YJL095W, strain BCK1 (second series), hits give low values 0.995 | locus YJL095W, strain BCK1, hits give low values 1 | locus YJL115W, strain asf1, hits give low values 0.973 | locus YJL129C, strain trk1, hits give low values 1.01 | locus YJL134W, strain LCB3, hits give low values 1.01 | locus YJL154C, strain vps35, hits give low values 0.977 | locus YJL164C, strain tpk1, hits give low values 0.977 | locus YJL166W, strain qcr8, hits give low values 0.998 | locus YJL168C, strain set2, hits give low values 0.999 | locus YJL187C, strain SWE1 (second series), hits give low values 0.999 | locus YJL187C, strain SWE1, hits give low values 0.984
